# Assay results reported in the supplement of paper PMC4466140.
# Columns and labels:
# Experiment in all cases: SPOT peptide array binding signal intensity (averaged, normalized) (arbitrary units (background-subtracted, floor 0; scale differs between SH3 domains)); higher = stronger binding of the SH3 domain to the peptide
# [1] = target: AgAbp1
# Method: (§1)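 GST-tagged SH3 domains from S. cerevisiae (Sc), A. gossypii (Ag), C. albicans (Ca) and S. pombe (Sp) were incubated at 10 ug/ml overnight at 4 C on cellulose SPOT membranes carrying 292 synthetic 15-mer peptides mined from the S. cerevisiae proteome (cysteines replaced by serines). Binding was detected with anti-GST antibody, HRP secondary and chemiluminescence, quantified with Genespotter, and reported as normalized spot intensities averaged over biological replicates.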
# [2] = target: AgBbc1
# Method: as §1
# [3] = target: AgBem1-D1
# Method: as §1
# [4] = target: AgBzz1-D1
# Method: as §1
# [5] = target: AgBzz1-D2
# Method: as §1
# [6] = target: AgCyk3
# Method: as §1
# [7] = target: AgFus1
# Method: as §1
# [8] = target: AgHof1
# Method: as §1
# [9] = target: AgHse1
# Method: as §1
# [10] = target: AgLsb1
# Method: as §1
# [11] = target: AgLsb4
# Method: as §1
# [12] = target: AgMyo5
# Method: as §1
# [13] = target: AgNbp2
# Method: as §1
# [14] = target: AgRvs167
# Method: as §1
# [15] = target: AgSho1
# Method: as §1
# [16] = target: AgSla1-D1-D2
# Method: as §1
# [17] = target: AgSla1-D3
# Method: as §1
# [18] = target: CaAbp1-D1
# Method: as §1
# [19] = target: CaAbp1-D2
# Method: as §1
# [20] = target: CaBbc1
# Method: as §1
# [21] = target: CaBem1-D1
# Method: as §1
# [22] = target: CaBzz1-D1
# Method: as §1
# [23] = target: CaBzz1-D2
# Method: as §1
# [24] = target: CaCyk3
# Method: as §1
# [25] = target: CaFus1
# Method: as §1
# [26] = target: CaHof1
# Method: as §1
# [27] = target: CaHse1
# Method: as §1
# [28] = target: CaLsb1
# Method: as §1
# [29] = target: CaLsb4
# Method: as §1
# [30] = target: CaMyo5
# Method: as §1
# [31] = target: CaNbp2
# Method: as §1
# [32] = target: CaRvs167
# Method: as §1
# [33] = target: CaRvs167-3
# Method: as §1
# [34] = target: CaSho1
# Method: as §1
# [35] = target: CaSla1-D1-D2
# Method: as §1
# [36] = target: CaSla1-D3
# Method: as §1
# [37] = target: ScAbp1
# Method: as §1
# [38] = target: ScBbc1
# Method: as §1
# [39] = target: ScBem1-D1
# Method: as §1
# [40] = target: ScBzz1-D1
# Method: as §1
# [41] = target: ScBzz1-D2
# Method: as §1
# [42] = target: ScCyk3
# Method: as §1
# [43] = target: ScFus1
# Method: as §1
# [44] = target: ScHof1
# Method: as §1
# [45] = target: ScHse1
# Method: as §1
# [46] = target: ScLsb1
# Method: as §1
# [47] = target: ScLsb2
# Method: as §1
# [48] = target: ScLsb3
# Method: as §1
# [49] = target: ScLsb4
# Method: as §1
# [50] = target: ScMyo3
# Method: as §1
# [51] = target: ScMyo5
# Method: as §1
# [52] = target: ScNbp2
# Method: as §1
# [53] = target: ScPex13
# Method: as §1
# [54] = target: ScRvs167
# Method: as §1
# [55] = target: ScSho1
# Method: as §1
# [56] = target: ScSla1-D1-D2
# Method: as §1
# [57] = target: ScSla1-D3
# Method: as §1
# [58] = target: SpAbp1-D1
# Method: as §1
# [59] = target: SpBbc1
# Method: as §1
# [60] = target: SpBzz1-D1
# Method: as §1
# [61] = target: SpBzz1-D2
# Method: as §1
# [62] = target: SpCyk3
# Method: as §1
# [63] = target: SpHof1
# Method: as §1
# [64] = target: SpHof1-2
# Method: as §1
# [65] = target: SpHof1-3
# Method: as §1
# [66] = target: SpHse1
# Method: as §1
# [67] = target: SpLsb1
# Method: as §1
# [68] = target: SpLsb4
# Method: as §1
# [69] = target: SpMyo1
# Method: as §1
# [70] = target: SpNbp2
# Method: as §1
# [71] = target: SpPex13
# Method: as §1
# [72] = target: SpRvs167
# Method: as §1
# [73] = target: SpSla1-D1-D2
# Method: as §1
# [74] = target: SpSla1-D3
# Method: as §1
binder,measurement,setting,value
NRPAIRIPSLKKPAL,SPOT peptide array binding signal intensity,[1],20
same,SPOT peptide array binding signal intensity,[2],12.5
same,SPOT peptide array binding signal intensity,[3],54.5
same,SPOT peptide array binding signal intensity,[4],16
same,SPOT peptide array binding signal intensity,[5],7
same,SPOT peptide array binding signal intensity,[6],2
same,SPOT peptide array binding signal intensity,[7],226
same,SPOT peptide array binding signal intensity,[8],111
same,SPOT peptide array binding signal intensity,[9],800
same,SPOT peptide array binding signal intensity,[10],361
same,SPOT peptide array binding signal intensity,[11],18.5
same,SPOT peptide array binding signal intensity,[12],0.5
same,SPOT peptide array binding signal intensity,[13],114
same,SPOT peptide array binding signal intensity,[14],1.33
same,SPOT peptide array binding signal intensity,[15],21.5
same,SPOT peptide array binding signal intensity,[16],24
same,SPOT peptide array binding signal intensity,[17],5.5
same,SPOT peptide array binding signal intensity,[18],191
same,SPOT peptide array binding signal intensity,[19],44
same,SPOT peptide array binding signal intensity,[20],122
same,SPOT peptide array binding signal intensity,[21],41
same,SPOT peptide array binding signal intensity,[22],25.5
same,SPOT peptide array binding signal intensity,[23],21.8
same,SPOT peptide array binding signal intensity,[24],7
same,SPOT peptide array binding signal intensity,[25],765
same,SPOT peptide array binding signal intensity,[26],≤ 0
same,SPOT peptide array binding signal intensity,[27],27
same,SPOT peptide array binding signal intensity,[28],2.5
same,SPOT peptide array binding signal intensity,[29],10.5
same,SPOT peptide array binding signal intensity,[30],2.75
same,SPOT peptide array binding signal intensity,[31],270
same,SPOT peptide array binding signal intensity,[32],33.3
same,SPOT peptide array binding signal intensity,[33],23
same,SPOT peptide array binding signal intensity,[34],218
same,SPOT peptide array binding signal intensity,[35],4.5
same,SPOT peptide array binding signal intensity,[36],0.75
same,SPOT peptide array binding signal intensity,[37],53.5
same,SPOT peptide array binding signal intensity,[38],9.25
same,SPOT peptide array binding signal intensity,[39],19
same,SPOT peptide array binding signal intensity,[40],31.5
same,SPOT peptide array binding signal intensity,[41],12.5
same,SPOT peptide array binding signal intensity,[42],20
same,SPOT peptide array binding signal intensity,[43],243
same,SPOT peptide array binding signal intensity,[44],≤ 0
same,SPOT peptide array binding signal intensity,[45],2200
same,SPOT peptide array binding signal intensity,[46],118
same,SPOT peptide array binding signal intensity,[47],12.5
same,SPOT peptide array binding signal intensity,[48],40
same,SPOT peptide array binding signal intensity,[49],10
same,SPOT peptide array binding signal intensity,[50],1
same,SPOT peptide array binding signal intensity,[51],≤ 0
same,SPOT peptide array binding signal intensity,[52],169
same,SPOT peptide array binding signal intensity,[53],23.8
same,SPOT peptide array binding signal intensity,[54],39.8
same,SPOT peptide array binding signal intensity,[55],412
same,SPOT peptide array binding signal intensity,[56],167
same,SPOT peptide array binding signal intensity,[57],4
same,SPOT peptide array binding signal intensity,[58],135
same,SPOT peptide array binding signal intensity,[59],3.75
same,SPOT peptide array binding signal intensity,[60],92
same,SPOT peptide array binding signal intensity,[61],≤ 0
same,SPOT peptide array binding signal intensity,[62],5
same,SPOT peptide array binding signal intensity,[63],66.5
same,SPOT peptide array binding signal intensity,[64],1.5
same,SPOT peptide array binding signal intensity,[65],850
same,SPOT peptide array binding signal intensity,[66],664
same,SPOT peptide array binding signal intensity,[67],43.5
same,SPOT peptide array binding signal intensity,[68],27.5
same,SPOT peptide array binding signal intensity,[69],≤ 0
same,SPOT peptide array binding signal intensity,[70],104
same,SPOT peptide array binding signal intensity,[71],3
same,SPOT peptide array binding signal intensity,[72],13.3
same,SPOT peptide array binding signal intensity,[73],≤ 0
same,SPOT peptide array binding signal intensity,[74],≤ 0
